Records with an inconclusive call do not appear. A call without a number means that no potency is given here. Unmarked numbers belong to inactive results. Active and inactive are the calls of the source. Calls follow the shape of the full dose curve.
Test: p53 small molecule agonists, cell-based qHTS assay with human liver microsomes (AID 1963577);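 as to activation: p53 response element beta-lactamase reporter cells with liver microsomes plus NADPH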
Conditions: HCT-116 p53RE-bla with human liver microsomes, ratio, 16 h; series mostly up to 66 µM
Excerpt: National Center for Advancing Translational Sciences [NCATS]
Division of Preclinical Innovation [DPI]
U.S. Environmental Protection Agency [EPA]
National Institutes of Environmental Health Sciences [NIEHS]
National Toxicology Program [NTP]
U.S. Food and Drug Administration [FDA]
p53, a tumor suppressor protein, is activated following cellular insult, including DNA damage and other cellular stresses. The activation of p53 regulates cell fate by inducing DNA repair, cell cycle arrest, apoptosis, or cellular senescence. The activation of p53, therefore, is a good indicator of DNA damage and other cellular stresses. […] The activation of the reporter gene under culture conditions can be detected by fluorescence intensity.
Tox21 Assay Protocol Summary:
The p53RE-bla cells were dispensed at 4,000cells/3ul/well in 1536-well black-clear bottom plates. After the assay plates were incubated at 37 C, 5% CO2 incubator for 5 hours, 23 nL of compounds dissolved in DMSO, positive controls or DMSO only was transferred to the assay plate. Following compound addition, 3 uL of human liver microsomes (XenoTech, Kansas City, KS) at final concentration of 0.5 mg/mL and 1uL of Beta-Nicotinamide adenine dinucleotide 2-phosphate (NADPH) at final concentration of 0.5 mg/mL were transferred to the assay plate. The plates were incubated at 37 C for 16 hours. 1 uL of LiveBLAzer detection mixture was added to each well and the plates were incubated at room temperature in the dark for 2 h.
Potency is read from the fitted curve at half-maximal effect.

Row | SMILES | Potency | activation
1 | CCOC(=O)/C=C/c1ccccc1 | inactive | –
2 | Nc1ccc([N+](=O)[O-])cc1O | inactive | –
3 | O=C(OC[C@H]1O[C@@H](OC(=O)c2cc(O)c(O)c(OC(=O)c3cc(O)c(O)c(O)c3)c2)[C@H](OC(=O)c2cc(O)c(O)c(OC(=O)c3cc(O)c(O)c(O)c3)c2)[C@@H](OC(=O)c2cc(O)c(O)c(OC(=O)c3cc(O)c(O)c(O)c3)c2)[C@@H]1OC(=O)c1cc(O)c(O)c(OC(=O)c2cc(O)c(O)c(O)c2)c1)c1cc(O)c(O)c(OC(=O)c2cc(O)c(O)c(O)c2)c1 | – | -11.4% [at 13.5 µM]
4 | CCCCCCCCCCCCCCCCC(C(=O)O)C(O)(CC(=O)O)C(=O)O (stereo not given) | inactive | –
5 | C[C@H]1[C@H](NC(=O)/C(=N/OC(C)(C)C(=O)O)c2csc(N)n2)C(=O)N1S(=O)(=O)O (stereo in doubt) | inactive | –
6 | CC[N+](C)(CC)CC | inactive | –
7 | N#CCCOCCC#N | inactive | –
8 | CC(O)C#CC(C)O (stereo not given) | inactive | –
9 | Oc1ccc(N=Nc2ccccc2)cc1 | inactive | –
10 | Nc1cccnc1N | inactive | –
11 | NC(Cc1ccc(F)cc1)C(=O)O (stereo not given) | – | 4.13% [at 5.99 µM]
12 | O=C1c2ccccc2C(=O)c2c(O)ccc(O)c21 | inactive | –
13 | Cc1cccc(C)c1NC(=O)CN1CCN(CCCC(c2ccc(F)cc2)c2ccc(F)cc2)CC1 | inactive | –
14 | CCCc1ccccc1O | inactive | –
15 | CCCCC(CC)COCCCN (stereo not given) | inactive | –
16 | CCCc1c(OCCCOc2ccc(OCC(=O)O)cc2)ccc(C(C)=O)c1O | inactive | –
17 | O=C(c1ccc(F)cc1)C1CCN(CCn2c(=S)[nH]c3ccccc3c2=O)CC1 | inactive | –
18 | Cc1c(C(=O)O)cccc1[N+](=O)[O-] | inactive | –
19 | N=C(N)N | inactive | –
20 | CC(C)OC(=O)OCOP(=O)(CO[C@H](C)Cn1cnc2c(N)ncnc21)OCOC(=O)OC(C)C | inactive | –

Row | SMILES | Potency | activation
21 | O=C(Nc1cccc([N+](=O)[O-])c1)c1cc2ccccc2cc1O | inactive | –
22 | C=CCCCCCCC=C | inactive | –
23 | CCC(Cl)CCC(Cl)C(Cl)CC(Cl)C(Cl)C(Cl)CCl (stereo not given) | inactive | –
24 | Cc1cc(Nc2ccc(O)cc2)ccc1N | inactive | –
25 | CCCCN(CCCC)c1ccc(C(=O)c2ccccc2C(=O)O)c(O)c1 | inactive | –
26 | Cc1ccc(O)c2ncccc12 | inactive | –
27 | CC(CN)CC(C)(C)CCN (stereo not given) | inactive | –
28 | O=c1cc(-c2ccc(O)cc2)oc2cc(O)cc(O)c12 | inactive | –
29 | O=C1CCc2ccc(OCCCCN3CCN(c4cccc(Cl)c4Cl)CC3)cc2N1 | inactive | –
30 | CCCC(=O)OCC | inactive | –
31 | CCc1ccc(C)cc1 | inactive | –
32 | CC(C)(c1ccc(Oc2ccc(N)cc2)cc1)c1ccc(Oc2ccc(N)cc2)cc1 | inactive | –
33 | c1cc(CN2CCCCC2)cc(OCCCNc2nc3ccccc3s2)c1 | inactive | –
34 | Nc1ccc(N)c2ccccc12 | inactive | –
35 | C=C(C)C(=O)OC | inactive | –
36 | S=P(N1CC1)(N1CC1)N1CC1 | 34.1 µM (active) | –
37 | C[Si](Cl)(c1ccccc1)c1ccccc1 | inactive | –
38 | CCNc1nc(NC(C)CC)nc(OC)n1 (stereo not given) | inactive | –
39 | CC[C@H]1CC[C@H](NCc2cc3c(cc2OC)[C@H]2C[C@H]2C(=O)N3C)[C@H](c2ccccc2)N1 | inactive | –
40 | CC(C)(C)c1cc(O)c(C(C)(C)C)cc1O | inactive | –
